Sampled rows, rich in hits. Any-hit rate of the full collection: about 2.9%.
NadD block – blocks S. aureus nicotinate mononucleotide adenylyltransferase; purified NadD enzyme, colorimetric absorbance read-out; inhibition, % at 20 µM; 0.78% of 360,000 active; AID 602399; in the data active = inhibition above about 26%
PfG6PD inh – PfG6PD (Plasmodium falciparum) enzyme inhibition; inhibition, % at 20 µM; PfGluPho enzyme, NADPH resazurin-diaphorase fluorescence; 0.78% of 350,000 active;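 active = inhibition reaching at least a set limit at 20 µM in the primary screen, cut at about 59% in these data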
TAG inh – reduces triacylglycerol accumulation in H9c2 cells | 0.66% of 230,000 active | inhibition, % at 12.5 µM | Nile Red lipid (TAG) fluorescence; cells loaded with 200 µM oleic acid;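 active = pattern-corrected inhibition of lipid staining of at least 50% with the nuclear-stain viability signal not falling by more than 50%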
H9c2 protect – myocardial damage modulation in H9c2 cells; AID 588492; H9c2 cardiomyocytes, H2O2 injury protection, ATPLite, 2 h; 0.63% of 360,000 active; protection from H2O2 cell death, % at 20 µM;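 active = compounds giving at least 50% protection of heart cells from peroxide-induced death in the single-dose screen, raw or plate-pattern-corrected value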
A3G deaminase – blocks human APOBEC3G single-stranded DNA deamination; recombinant A3G, ssDNA deamination FAM/TAMRA fluorescence; inhibition, % at 20 µM; 0.28% of 330,000 active; AID 493012;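 active = inhibition of at least 40% at 20 µM, with no more than 30% in the related APOBEC3A deaminase screen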
Target sequence (Q9HC16 whole entry, looked up): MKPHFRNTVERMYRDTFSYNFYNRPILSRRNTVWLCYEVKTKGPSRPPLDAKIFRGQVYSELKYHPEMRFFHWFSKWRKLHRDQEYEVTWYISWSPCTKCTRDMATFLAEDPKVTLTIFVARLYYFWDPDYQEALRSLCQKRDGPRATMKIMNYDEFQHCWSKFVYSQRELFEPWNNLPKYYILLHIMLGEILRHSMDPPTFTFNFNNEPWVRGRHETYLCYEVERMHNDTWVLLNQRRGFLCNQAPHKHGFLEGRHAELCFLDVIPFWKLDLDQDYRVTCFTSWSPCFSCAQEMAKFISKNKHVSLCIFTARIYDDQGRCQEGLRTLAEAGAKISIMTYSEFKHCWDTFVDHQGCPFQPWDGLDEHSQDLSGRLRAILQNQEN
A3A deaminase – human APOBEC3A DNA deaminase inhibition. recombinant A3A, FAM/TAMRA ssDNA deamination fluorescence. inhibition, % at 20 µM. P31941. AID 493011. 0.41% of 330,000 active;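 active = at least 40% inhibition at 20 µM here, with at most 30% in a related deaminase screen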
Target sequence (P31941 whole entry, looked up): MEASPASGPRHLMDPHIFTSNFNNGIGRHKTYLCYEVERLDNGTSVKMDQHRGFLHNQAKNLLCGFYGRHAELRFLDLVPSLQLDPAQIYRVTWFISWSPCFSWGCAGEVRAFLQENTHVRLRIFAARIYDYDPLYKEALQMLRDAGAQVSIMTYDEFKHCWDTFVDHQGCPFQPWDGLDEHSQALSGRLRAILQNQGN
Numbers stand for hits; i = inactive; nt = no result shown.

SMILES	NadD block	PfG6PD inh	TAG inh	H9c2 protect	A3G deaminase	A3A deaminase
CCCn1cc(CN2CCC(n3nccc3NC(=O)CCOc3ccccc3)CC2)c(C)n1	i	i	nt	i	i	i
Cc1ccc(CN(C)C(=O)COC(=O)CSc2ccc(C(N)=O)cc2[N+](=O)[O-])cc1	i	i	i	58	i	i
O=c1nc(N/N=C/c2ccccn2)cn[nH]1	i	i	nt	55.3	i	i
Cc1sc2nc(CSCC(=O)N(CCC#N)c3ccccc3)[nH]c(=O)c2c1C	i	i	i	64	i	i
O=C(CN1CCOCC1)N/N=C/c1c(O)ccc2ccccc12	i	i	nt	69	i	i
O=C(NN1C(=O)/C(=C/C=C/c2ccccc2)SC1=S)c1ccncc1	34	i	i	i	i	i
COC(=O)c1[nH]c2ccc(C)cc2c1NC(=O)CCN1CCN(C2CCCCC2)CC1	nt	nt	nt	nt	i	i
Cn1nc(-c2ccccc2F)c2cc(C(=O)Nc3ccc4c(c3)OCCO4)sc21	i	i	i	56	i	i
CC1CCCN(c2ccc(C(=O)Nc3ccc4c(c3)OCO4)cc2[N+](=O)[O-])C1 (stereo not drawn)	i	i	i	i	i	i
COc1ccc(-c2ccc3c(c2)S(=O)(=O)c2cccc(C(=O)N4CCN(c5ccccn5)CC4)c2C3=O)cc1OC	i	i	i	88	nt	nt
Cc1ccc(C2C(/C=C3/SC(=S)NC3=O)=C(c3cccs3)Oc3ccccc32)cc1 (stereo not drawn)	60	i	nt	i	i	i
Cc1ccnc(NC(c2ccsc2)c2ccc3ccc(C)nc3c2O)c1 (stereo not drawn)	i	i	i	54	i	i
COc1ccc(Cc2nc3ccccc3n2CC(=O)N/N=C/c2ccc(C)cc2O)cc1OC	i	i	nt	52	i	i
CSCCC(=O)N1CCN(CC(=O)N2CCCC2)CC1	i	i	nt	i	i	i
CC1(OC(=O)C2CCCC2)C(=O)C=C2C=C(c3ccsc3)N(Cc3ccco3)C=C2C1=O (stereo not drawn)	i	i	i	i	i	i
Cc1cc(/C=C2/SC(=S)N(c3cccc(C(F)(F)F)c3)C2=O)c(C)n1-c1cccnc1	44.2	i	i	i	i	i
Cc1cc(N2CCN(C(=O)c3[nH]c(C(F)(F)F)nc3-c3ccccc3)CC2)c2ccccc2n1	i	nt	nt	i	nt	nt
CC(C)N1CCC1(C)C(=O)Nc1ccccc1OC(F)F (stereo not drawn)	i	nt	i	i	nt	nt
O=C(CCN1C(=O)/C(=C/C=C/c2ccccc2)SC1=S)Nc1nc2ccccc2s1	42	i	i	i	i	i
COc1ccc(S(=O)(=O)C(C#N)c2nc3ccccc3nc2N2CCCCC2)cc1 (stereo not drawn)	i	i	nt	i	41	i
O=C(NNC(=O)c1ccccc1O)c1ccc(S(=O)(=O)Nc2ccccc2)cc1	i	i	i	58	i	i
OCCNc1ncnc2c1ncn2[C@H]1CN(Cc2ccncc2)C[C@@H](CO)O1	i	nt	i	i	nt	nt
Cc1ccc2cc(C#N)c(N3CCN(C(=O)c4cccs4)CC3)nc2c1	i	i	i	58	i	i
CNC(CC(=O)c1ccc([N+](=O)[O-])cc1)C(Cl)(Cl)Cl (stereo not drawn)	i	70	i	i	nt	nt
COc1cc(-c2cc(C(=O)NCc3ccco3)c3ccccc3n2)cc(OC)c1OC	i	i	nt	59	i	i
SMILES	NadD block	PfG6PD inh	TAG inh	H9c2 protect	A3G deaminase	A3A deaminase
CC1=C(C)/C(=N\OS(=O)(=O)c2ccccc2)C=CC1=O	i	112	i	i	i	i
Nc1ccc(Oc2ccc3nc(-c4ccccc4)c(-c4ccc([N+](=O)[O-])cc4)nc3c2)cc1	32	i	i	i	i	i
Cc1ccc(CC(=O)NC2CCCc3ccccc32)cc1C (stereo not drawn)	i	i	nt	i	i	i
O=C1CCC2(CC1)NC(=O)N(c1ccccc1)N2	i	i	nt	i	i	i
CCOc1ccc(N(CC(=O)N/N=C/c2ccccn2)S(=O)(=O)c2ccc(Cl)cc2)cc1	i	i	i	56	i	i
N#Cc1ccc(NC(=O)Cn2cnc([N+](=O)[O-])c2)cc1	i	i	i	i	i	i
Cc1[nH]n(-c2ccccc2)c(=O)c1C=Nc1ccc2[nH]c(=O)[nH]c2c1	i	i	nt	55.0	i	i
CC(=O)SC(C[N+](=O)[O-])c1cn(C(C)=O)c2ccccc12 (stereo not drawn)	i	63	i	i	i	i
Cn1cc(C(=O)N/N=C/c2c(O)ccc3ccccc23)ccc1=O	i	i	i	71	i	i
CN(CC(=O)Nc1ccccc1C(F)(F)F)C(=O)CCc1nc2ccccc2c(=O)[nH]1	i	i	i	i	i	i
Cc1ccc(C)c(NC(=O)C(Sc2nc3ccccc3c(=O)n2CC(C)C)c2ccccc2)c1 (stereo not drawn)	i	i	nt	80	i	i
CC(C)CC1C(=O)N(Cc2cn(Cc3ccco3)nn2)CCS(=O)(=O)N1Cc1ccc(-c2ccc(F)cc2)cc1 (stereo not drawn)	i	i	i	i	nt	nt
CC(C)c1ccc2[nH]c(O)c(N=NC(=O)c3cccc(S(=O)(=O)Nc4cccc(Cl)c4)c3)c2c1	34.8	i	i	i	i	i
CCC(=O)Nc1ccc(C(=O)CN2C(=O)NC3(CCOc4ccccc43)C2=O)cc1 (stereo not drawn)	i	i	i	i	i	i
CO/N=C/C(=N\Nc1ccc(C)cc1)C(=O)c1ccc(OC)cc1	i	i	60.3	i	i	i
COc1ccccc1NC(=O)c1cc(-c2cc(OC)c(OC)c(OC)c2)nc2ccccc12	i	i	nt	66	i	i
COc1ccc(/C=C/c2ccc3c(Br)ccc(O)c3n2)cc1	i	i	nt	62	i	i
Cc1ccc(C(=O)N/N=C/c2cc(C)n(-c3ccc(Br)cc3)c2C)cc1[N+](=O)[O-]	35.1	i	i	i	i	i
Cc1cnc(NC(=O)c2ccc3ncsc3c2)s1	i	i	i	i	i	i
CCC(=O)NC(=S)NNC(=O)COc1ccc(Br)cc1	i	i	nt	i	i	i
COC(=O)c1cn(CC(=O)N2C(C)CCCC2C)c2ccccc12 (stereo not drawn)	i	i	nt	i	i	i
CCn1cc(Cl)c(C(=O)N2N=C(c3ccc4ccccc4c3)CC2c2ccccc2O)n1 (stereo not drawn)	35.0	i	i	i	i	i
COc1ccc(C(=O)N/N=C/c2ccc(OC)c(COc3ccccc3)c2)cc1	i	i	i	i	i	i
O=C(CN1C(=O)/C(=C\C=C\c2ccccc2)SC1=S)Nc1ccc(F)cc1	i	i	nt	i	i	i
CCc1ccccc1N(CC(=O)NC(C)(C)C)C(=O)CCC(=O)Nc1ccccn1	i	i	nt	i	i	i
Fc1cccc(-c2cc3nc4c(c(N5CCC6(CC5)OCCO6)n3n2)CCCC4)c1	i	i	nt	i	i	i
COc1ccc(CNC(=O)C(c2ccc(C)cc2)N(Cc2cccs2)C(=O)c2ccc3c(c2)OCCO3)cc1 (stereo not drawn)	i	i	nt	61.2	i	i
COc1ccc(OCc2cc(C(=O)NCC3CCCCO3)no2)c(Cl)c1 (stereo not drawn)	i	i	nt	i	i	i
